From PubChem BioAssay (NCI)
About 79,000 compounds went through this panel and 15% of them were active in at least one assay; those are over-represented in the sample as a whole. The source made the active and inactive calls. Rule as the data show it: active = growth inhibition above about 70%; inactive = the rest.

Tests used:
[1] = NCI Yeast Anticancer Drug Screen. Data for the rad52 strain (AID 147);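 also: 0% = growth of vehicle-treated control cultures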; settings: S. cerevisiae rad52 mutant growth inhibition, active compounds read high
Outline: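 Yeast strain carrying a DNA damage repair alteration was exposed to test compounds. Growth inhibition was measured relative to vehicle-treated controls.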

[2] = NCI Yeast Anticancer Drug Screen. Data for the wt1 strain (AID 149);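 also: 0% = growth of vehicle-treated wt1 cultures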; settings: S. cerevisiae wt1 strain (SPY 50644) growth inhibition, active compounds read high
Outline: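 wt1 yeast, compound-treated; % growth inhibition vs vehicle control.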

[3] = NCI Yeast Anticancer Drug Screen. Data for the rad50EPP+ strain (AID 151);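 also: 0% = growth of vehicle-treated control cultures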; settings: S. cerevisiae rad50 mutant strain, active compounds read high
Outline: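 Yeast strain carrying rad50 alteration (rad50EPP+) exposed to compounds; growth inhibition measured relative to vehicle-treated controls.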

[4] = NCI Yeast Anticancer Drug Screen. Data for the mgt1 strain (AID 153); settings: S. cerevisiae mgt1 mutant growth inhibition, active compounds read high
Outline: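 Yeast mgt1 strain (DNA repair/cell-cycle alteration panel) exposed to compounds; growth inhibition measured relative to vehicle-treated controls.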

[5] = NCI Yeast Anticancer Drug Screen. Data for the rad50 strain (AID 155);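 also: 0% = growth of vehicle-only cultures of the same strain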; settings: S. cerevisiae rad50 strain growth inhibition, active compounds read high
Outline: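 Genetically altered yeast (DNA repair pathway); compound treatment; growth inhibition vs vehicle ctrl.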

[6] = NCI Yeast Anticancer Drug Screen. Data for the mec2-1 strain (AID 157); settings: S. cerevisiae mec2-1 strain, active compounds read high
Outline: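 mec2-1 yeast strain, carrying an alteration in DNA damage repair or cell cycle control, was exposed to compounds; growth inhibition was measured relative to vehicle-treated controls.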

[7] = NCI Yeast Anticancer Drug Screen. Data for the rad14 strain (AID 159);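 also: 0% = growth of vehicle-treated control cultures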; settings: S. cerevisiae rad14 strain growth inhibition, active compounds read high
Outline: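 Test compounds were applied to a repair-deficient yeast strain. Its growth was then compared with that of cultures given vehicle alone, and inhibition was expressed relative to those controls.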

[8] = NCI Yeast Anticancer Drug Screen. Data for the sgs1 mgt1 strain (AID 161);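 also: 0% = growth of cultures given vehicle only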; settings: S. cerevisiae sgs1 mgt1 strain, active compounds read high
Outline: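 This yeast growth screen uses a strain with defined DNA-repair lesions; compound-treated growth is compared with vehicle-treated growth.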

[9] = NCI Yeast Anticancer Drug Screen. Data for the CLN2oe strain (AID 163);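 also: 0% = growth of vehicle-only control cultures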; settings: S. cerevisiae CLN2oe strain, active compounds read high
Outline: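 Yeast cells carrying a defined cell-cycle control alteration were exposed to test compounds. Growth inhibition was scored against vehicle-treated control cultures.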

[10] = NCI Yeast Anticancer Drug Screen. Data for the cln2 rad14 strain (AID 165);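 also: 0% = growth equal to vehicle treated cultures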; settings: S. cerevisiae cln2 rad14 strain, active compounds read high
Outline: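 Yeast carrying cln2 and rad14 alterations (cell cycle control and DNA damage repair) were exposed to compounds. Growth inhibition was measured against vehicle-treated controls.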

[11] = NCI Yeast Anticancer Drug Screen. Data for the bub3 strain (AID 167); settings: S. cerevisiae bub3 mutant strain, active compounds read high
Outline: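 Yeast carrying a defined mutation is treated with each compound, and growth is compared with that of vehicle-exposed cells to give inhibition.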

[12] = NCI Yeast Anticancer Drug Screen. Data for the wt2 strain (AID 169);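 also: 0% = growth of vehicle-treated yeast cultures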; settings: S. cerevisiae wt2 strain growth inhibition, active compounds read high
Outline: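 Yeast cells were exposed to test compounds, and growth inhibition was measured relative to vehicle-treated controls.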

[13] = NCI Yeast Anticancer Drug Screen. Data for the sgs1 strain (AID 173);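 also: 0% = growth of vehicle-only control cultures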; settings: S. cerevisiae sgs1 mutant, active compounds read high
Outline: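 Yeast mutant strains carrying defined defects in DNA damage repair or cell cycle control were exposed to test compounds. Growth inhibition was scored against vehicle-treated controls.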

[14] = NCI Yeast Anticancer Drug Screen. Data for the mlh1 rad18 strain (AID 175); settings: S. cerevisiae mlh1 rad18 strain growth inhibition, active compounds read high
Outline: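 Growth inhibition of the yeast strain was measured after compound exposure and expressed relative to vehicle-treated controls. The strain carries defined defects in DNA damage repair.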

[15] = NCI Yeast Anticancer Drug Screen. Data for the rad18 strain (AID 177); settings: S. cerevisiae rad18 mutant growth inhibition, active compounds read high
Outline: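 Yeast carrying a defined DNA damage repair alteration were exposed to compounds. Growth inhibition was expressed relative to vehicle-treated controls.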

[16] = NCI Yeast Anticancer Drug Screen. Data for the mlh1 strain (AID 171);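 also: 0% = growth of vehicle-treated control cultures of the same strain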; settings: S. cerevisiae mlh1 strain growth inhibition, active compounds read high
Outline: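 Yeast carrying a defined genetic alteration in DNA damage repair or cell cycle control were exposed to test compounds. Growth inhibition was measured relative to vehicle-treated controls.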

[17] = at 5.0 µM (retest, dose inferred, filed as 0.5)
[18] = at 50.0 µM (retest, dose inferred, filed as 5.0)

Measured: growth inhibition

COc1cccc(/C=N/C(/N=C/c2cccc(OC)c2O)c2cccc(OC)c2O)c1O
inactive: [1]; at 1.2 µM 1% | [1]; at 3.7 µM 5% | [1]; at 11.0 µM 23% | [1]; at 33.0 µM 67% | [2]; at 1.2 µM -1% | [2]; at 3.7 µM 1% | [2]; at 11.0 µM 7% | [2]; at 33.0 µM 26% | [3]; at 1.2 µM 2% | [3]; at 3.7 µM 15% | [3]; at 11.0 µM 61% | [4]; at 1.2 µM -1% | [4]; at 3.7 µM -2% | [4]; at 11.0 µM 5% | [4]; at 33.0 µM 36% | [5]; at 1.2 µM 4% | [5]; at 3.7 µM -28% | [5]; [17] 19% | [5]; at 11.0 µM 52% | [6]; at 1.2 µM -1% | [6]; at 3.7 µM 2% | [6]; [17] -4% | [6]; at 11.0 µM 8% | [6]; at 33.0 µM 25% | [6]; [18] 27% | [7]; at 1.2 µM 1% | [7]; at 3.7 µM 6% | [7]; at 11.0 µM 19% | [8]; [17] 4% | [9]; at 1.2 µM -2% | [9]; at 3.7 µM 3% | [9]; at 11.0 µM 8% | [9]; at 33.0 µM 20% | [9]; at 100.0 µM 54% | [10]; [17] -1% | [10]; [18] 34% | [10]; at 50.0 µM 45% | [11]; at 1.2 µM -2% | [11]; at 3.7 µM -1% | [11]; [17] -5% | [11]; at 11.0 µM 1% | [11]; at 33.0 µM 39% | [11]; [18] 43% | [11]; at 50.0 µM 67% | [12]; at 1.2 µM 0% | [12]; at 3.7 µM 7% | [12]; at 11.0 µM 4% | [12]; at 33.0 µM 24% | [13]; at 1.2 µM -1% | [13]; at 3.7 µM 3% | [13]; at 11.0 µM 19% | [13]; at 33.0 µM 67% | [14]; [17] 4% | [14]; [18] 65% | [15]; at 1.2 µM -1% | [15]; at 3.7 µM 9% | [15]; at 11.0 µM 21% | [15]; at 33.0 µM 68%
active: [1]; at 100.0 µM 97% | [2]; at 100.0 µM 91% | [3]; at 33.0 µM 93% | [3]; at 100.0 µM 98% | [4]; at 100.0 µM 98% | [5]; at 33.0 µM 87% | [5]; [18] 79% | [5]; at 50.0 µM 89.5% | [5]; at 100.0 µM 97% | [6]; at 50.0 µM 87% | [6]; at 100.0 µM 96% | [7]; at 33.0 µM 73% | [7]; at 100.0 µM 99% | [8]; [18] 71% | [8]; at 50.0 µM 86.7% | [11]; at 100.0 µM 98% | [12]; at 100.0 µM 93% | [13]; at 100.0 µM 98% | [14]; at 50.0 µM 94.8% | [15]; at 100.0 µM 98%

C[C](C)(C)[Ge]([O][Ge]([c]1ccccc1)[c]1ccccc1)([O][Ge]([c]1ccccc1)[c]1ccccc1)[C](C)(C)C
active: [1]; at 33.0 µM 74% | [1]; at 100.0 µM 78% | [2]; at 100.0 µM 75% | [5]; at 50.0 µM 71.9% | [5]; at 100.0 µM 71% | [6]; at 33.0 µM 80% | [6]; [18] 75% | [6]; at 100.0 µM 79% | [8]; [18] 80% | [9]; at 33.0 µM 74% | [9]; at 100.0 µM 81% | [10]; [18] 82% | [11]; at 33.0 µM 77% | [11]; [18] 79% | [11]; at 50.0 µM 76.7% | [11]; at 100.0 µM 79% | [14]; [18] 90% | [14]; at 50.0 µM 75.9% | [15]; at 33.0 µM 73% | [15]; at 100.0 µM 74%
inactive: [1]; at 1.2 µM 1% | [1]; at 3.7 µM 15% | [1]; at 11.0 µM 53% | [2]; at 1.2 µM -3% | [2]; at 3.7 µM 5% | [2]; at 11.0 µM 42% | [2]; at 33.0 µM 68% | [3]; at 1.2 µM 0% | [3]; at 3.7 µM 5% | [3]; at 11.0 µM 5% | [3]; at 33.0 µM 1% | [3]; at 100.0 µM -3% | [4]; at 1.2 µM -2% | [4]; at 3.7 µM 3% | [4]; at 11.0 µM 44% | [4]; at 33.0 µM 67% | [4]; at 100.0 µM 62% | [5]; at 1.2 µM -1% | [5]; at 3.7 µM 6% | [5]; [17] 12% | [5]; at 11.0 µM 42% | [5]; at 33.0 µM 63% | [5]; [18] 63% | [6]; at 1.2 µM 4% | [6]; at 3.7 µM 21% | [6]; [17] 29% | [6]; at 11.0 µM 60% | [6]; at 50.0 µM 65.8% | [7]; at 1.2 µM -4% | [7]; at 3.7 µM 1% | [7]; at 11.0 µM 23% | [7]; at 33.0 µM 46% | [7]; at 100.0 µM 57% | [8]; [17] 19% | [8]; at 50.0 µM 61.6% | [9]; at 1.2 µM 4% | [9]; at 3.7 µM 18% | [9]; at 11.0 µM 55% | [10]; [17] 26% | [10]; at 50.0 µM 67.8% | [11]; at 1.2 µM -4% | [11]; at 3.7 µM 4% | [11]; [17] 9% | [11]; at 11.0 µM 53% | [12]; at 1.2 µM -1% | [12]; at 3.7 µM 10% | [12]; at 11.0 µM 46% | [12]; at 33.0 µM 64% | [12]; at 100.0 µM 64% | [16]; at 1.2 µM 0% | [16]; at 3.7 µM 9% | [16]; at 11.0 µM 49% | [16]; at 33.0 µM 66% | [16]; at 100.0 µM 68% | [14]; [17] 48% | [15]; at 1.2 µM 4% | [15]; at 3.7 µM 20% | [15]; at 11.0 µM 56%
